In PubChem BioAssay (NCI):
“And” between values parts separate entries of the source, which are not always exact repeats. Equal values may be shown once. The panel holds about 83,000 compounds, 20% with a hit somewhere; the sample as a whole holds those more often.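 Single-concentration screen, 48 h exposure, 96-well plates. Endpoint: percent growth. Below 10 = active.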 The source made the active and inactive calls.

How the values were obtained:
Assay in all cases: NCI-60 one-dose screen, 48 h (100 = growth as untreated, 0 = no growth, -100 = all killed)
Details in all cases: 10 µM unless noted
NCI-H23 lung = test system: NCI-H23 lung
NCI-H226 lung = test system: NCI-H226 lung
NCI-H322M lung = test system: NCI-H322M lung
HOP-62 NSCLC = test system: HOP-62 NSCLC
NCI-H460 lung = test system: NCI-H460 lung
HOP-92 NSCLC = test system: HOP-92 NSCLC
NCI-H522 lung = test system: NCI-H522 lung
A549/ATCC NSCLC = test system: A549/ATCC NSCLC
786-0 renal = test system: 786-0 renal
COLO 205 colon = test system: COLO 205 colon

Compound | growth (NCI-H23 lung) | growth (NCI-H226 lung) | growth (NCI-H322M lung) | growth (HOP-62 NSCLC) | growth (NCI-H460 lung) | growth (HOP-92 NSCLC) | growth (NCI-H522 lung) | growth (A549/ATCC NSCLC) | growth (786-0 renal) | growth (COLO 205 colon)
COc1ccc2[nH]cc(-c3nn4cc(-c5ccncc5)nc4s3)c2c1 | 70.2% (inactive) | 76.5% (inactive) | 78.2% (inactive) | 69.9% (inactive) | 51.3% (inactive) | 28.9% (inactive) | 51% (inactive) | 74.6% (inactive) | 79.8% (inactive) | 47% (inactive)
COc1ccc(OC)c(NC(=O)CCCCCCNC(=O)C(O)(O)C(F)(F)F)c1 | 48.6% (inactive) | 78.7% (inactive) | 61% (inactive) | 36.8% (inactive) | 39% (inactive) | 28.8% (inactive) | -0.794% (active) | 47.7% (inactive) | 50% (inactive) | 10.5% (inactive)
C#CCN(C)CCCOc1ccc(NC(=O)CCCCCCC(=O)NO)cc1Cl | 28.1% (inactive) | 63.1% (inactive) | 26.5% (inactive) | 30.1% (inactive) | 25.8% (inactive) | -14% (active) | 12.8% (inactive) | 20.5% (inactive) | 39.3% (inactive) | -26.1% (active)
COc1cc(NC(=O)Nc2cccc(-c3cc(=O)c4c(OC)c(OC)c(OC)cc4o3)c2)cc(OC)c1OC | 34.6% (inactive) | 49.7% (inactive) | 64.4% (inactive) | 49.7% (inactive) | 31.5% (inactive) | -8.97% (active) | 39.6% (inactive) | 57.2% (inactive) | 35.3% (inactive) | 58.1% (inactive)
Cc1ccc(NC(=O)/C=C/c2ccc(OCCCOc3ccc4c(C)cc(=O)oc4c3)cc2)cc1 | 75.1% (inactive) | 56.8% (inactive) | 37.8% (inactive) | 48.5% (inactive) | 38.8% (inactive) | 35.7% (inactive) | 51.9% (inactive) | 82.9% (inactive) | 44.3% (inactive) | 82.2% (inactive)
O=C(Nc1ccccc1)Nc1nc2ccc([N+](=O)[O-])cc2[nH]1 | 39.5% (inactive) | 55.4% (inactive) | 58.5% (inactive) | 105% (inactive) | 44.1% (inactive) | -5.31% (active) | 28.4% (inactive) | 56.7% (inactive) | 67.5% (inactive) | 88.7% (inactive)
Cc1ccc2c(n1)C(=O)C(Cl)=C(Nc1ccc(C(F)(F)F)cc1)C2=O | 68.5% (inactive) | 89.5% (inactive) | 107% (inactive) | 97.2% (inactive) | 101% (inactive) | 71.3% (inactive) | -18.8% (active) | 102% (inactive) | 34% (inactive) | 16.7% (inactive)
Cn1cc(-c2nn3cc(-c4ccncc4)nc3s2)c2cc(Br)ccc21 | 63.1% (inactive) | 83.5% (inactive) | 81.3% (inactive) | 71.6% (inactive) | 54.9% (inactive) | -0.882% (active) | 79.4% (inactive) | 66.4% (inactive) | 84.6% (inactive) | 46.5% (inactive)
Cc1ccc(Nc2nc(SC(C)C)nc(-c3ccccc3)c2C#N)cc1 | 86.1% (inactive) | 76.1% (inactive) | 70.7% (inactive) | 72.2% (inactive) | 95.2% (inactive) | 80.7% (inactive) | 83.7% (inactive) | 96.2% (inactive) | 92.2% (inactive) | 112% (inactive)
C#CCOc1cccc(/C(N)=N/C(N)=N/c2nc3ccccc3s2)c1 | 50.2% (inactive) | 68.1% (inactive) | 96.3% (inactive) | -36.3% (active) | 90.5% (inactive) | 125% (inactive) | 96.9% (inactive) | 10.8% (inactive) | 107% (inactive) | 119% (inactive)
CCc1cccc2c3c(sc12)C(c1ccc(F)cc1)C(C#N)=C(/N=C/c1ccc(Cl)cc1)O3 (stereo not given) | 32.4% (inactive) | 44.6% (inactive) | 52.9% (inactive) | 36.4% (inactive) | 14.6% (inactive) | 66.6% (inactive) | -43.4% (active) | 31.1% (inactive) | 34.2% (inactive) | -33.6% (active)
COc1ccc(NC(=O)CCCCCCNC(=O)C(O)(O)C(F)(F)F)cc1 | 53.2% (inactive) | 84.1% (inactive) | 66.1% (inactive) | 28.3% (inactive) | 40.2% (inactive) | 28.5% (inactive) | 0.885% (active) | 46.3% (inactive) | 52.9% (inactive) | 9.56% (active)
CC1=C(C)C(=O)C(Nc2cccc(C(F)(F)F)c2)=C(Br)C1=O | 88.8% (inactive) | 83.2% (inactive) | 100% (inactive) | 81.1% (inactive) | 96.4% (inactive) | 25% (inactive) | 29.2% (inactive) | 94.4% (inactive) | 97% (inactive) | 115% (inactive)
CCOC(=O)C1=C(C)NC(C)=C(C(=O)OCc2ccccc2)C1c1cccc(C#N)c1 (stereo not given) | 62.5% (inactive) | 58.4% (inactive) | 69% (inactive) | 45.6% (inactive) | 22.1% (inactive) | 50.5% (inactive) | 9.38% (active) | 34.1% (inactive) | 36.2% (inactive) | 34.5% (inactive)
COc1ccc(C2c3[nH]c4ccc(Cl)cc4c3CCN2c2oc(CO)nc2C#N)cc1 (stereo not given) | 69.9% (inactive) | 60% (inactive) | 70.4% (inactive) | 53.5% (inactive) | 22.9% (inactive) | 53.3% (inactive) | 31.7% (inactive) | 38.1% (inactive) | 64.6% (inactive) | 40.5% (inactive)
C/C=C/CC(C)C(O)[C@H](NC(=O)[C@@H]1CCCN1C(=O)[C@](C)(CC)NC(=O)CCCCCCCCC)C(=O)N[C@@](C)(CC)C(=O)N[C@@H](CCC(N)=O)C(=O)N[C@H](CCC(N)=O)C(=O)NC(C)(C)C(=O)NC(C)(C)C(=O)N[C@@H](CCC(N)=O)C(=O)N[C@H](CC(C)C)C(=O)N[C@H](CO)CC(C)C (stereo not given in full) | 68.4% (inactive) and -71.3% (active) | 49% (inactive) and -24.9% (active) | 69.8% (inactive) and -15.9% (active) | 56.3% (inactive) and -78.5% (active) | 63.6% (inactive) and -72.2% (active) | 75.3% (inactive) and -53.5% (active) | 14.7% (inactive) and -74.4% (active) | 76% (inactive) and 9.75% (active) | 47.7% (inactive) and -80.3% (active) | 48.7% (inactive) and -50.7% (active)
CCCCCc1ccc(S(=O)(=O)Nc2cc(-c3csc(N)n3)ccc2OC)cc1 | 88.7% (inactive) | 80% (inactive) | 103% (inactive) | 108% (inactive) | 99.5% (inactive) | 97.3% (inactive) | 84.9% (inactive) | 88% (inactive) | 99.1% (inactive) | 117% (inactive)
CN(C)S(=O)(=O)c1ccc(-c2nc(C(Cl)Cl)nc3cc(-c4ccccc4)nn23)cc1 | 85% (inactive) | 96% (inactive) | 99% (inactive) | 70.7% (inactive) | 89% (inactive) | 79% (inactive) | 89.6% (inactive) | 82.6% (inactive) | 90.6% (inactive) | 69.5% (inactive)
CCc1cc2c(cc1Cl)nc1c(=O)[nH]c(=O)nc-1n2CCOCC(C)C | 67.7% (inactive) | 39.4% (inactive) | 54.9% (inactive) | 100% (inactive) | 49.3% (inactive) | 126% (inactive) | 55.6% (inactive) | 67.1% (inactive) | 70.3% (inactive) | 21.3% (inactive)
CCCN1C=C/C(=C\C(=O)n2ccc3ccccc32)c2ccccc21 | 72.9% (inactive) | 75.1% (inactive) | 80.2% (inactive) | 94.6% (inactive) | 94.5% (inactive) | 47.9% (inactive) | 78.4% (inactive) | 84.9% (inactive) | 103% (inactive) | 96.4% (inactive)
O=C(/C=C/c1ccccc1)c1cccc(O)c1 | 104% (inactive) | 93.4% (inactive) | 93.4% (inactive) | 105% (inactive) | 101% (inactive) | 96.1% (inactive) | 95.1% (inactive) | 92.7% (inactive) | 94.6% (inactive) | 110% (inactive)
Clc1ccc(CSc2nnc(-c3ccc(Cl)cc3)n2-c2ccccc2)cc1 | 79.8% (inactive) | 46.1% (inactive) | 92.7% (inactive) | 92.4% (inactive) | 85.8% (inactive) | 89.5% (inactive) | 70.1% (inactive) | 80.3% (inactive) | 59.7% (inactive) | 122% (inactive)
CC(=O)OC[C@@]12Oc3c(cccc3-c3ccc(O)c4c3O[C@]3(COC(C)=O)C(=C4O)C(=O)C[C@H](C)[C@@H]3OC(C)=O)C(O)=C1C(=O)C[C@H](C)[C@@H]2OC(C)=O | 2.54% (active) | 25.9% (inactive) | 33.1% (inactive) | 8.14% (active) | 10.3% (inactive) | -25.2% (active) | -7.22% (active) | 19.4% (inactive) | 27.7% (inactive) | -3.3% (active)
